Compound activity as filed in PubChem.
Most compounds without a hit are left out; they make up all but 7.4% or so of the library.
Rab9 prom act = qHTS Assay for Rab9 Promoter Activators; Potency, µM (top dose mostly 9.22 µM), without a hit: at the highest dose activation, negative = inhibition, usual class: activators; hit rate 2.8% among 320,000; Huh7 Rab9 promoter-luciferase reporter, luminescence, 24 h; also: % of control where 0% means no effect; nearly all actives have a fitted effect of over 60% in size
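Promoter activation is measured as luciferase luminescence in Huh7 cells stably transfected with a Rab9 promoter–luciferase construct, following 24 h compound exposure at 37 °C and 10 min reagent incubation at ambient temperature.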
NPC1 prom act = qHTS Assay for NPC1 Promoter Activators; Huh7 NPC1 promoter luciferase reporter, 24 h; Potency, µM (top dose mostly 9.22 µM), inactives show top-dose activation, hits mostly activators; hit rate 2.4% among 320,000; AID 485313, 2010; also: % of control where 0% means no effect; nearly all actives have a fitted effect of over 60% in size
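NPC1 promoter–luciferase Huh7 cells; 24 h compound; luminescence.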
FLuc modulator = qHTS profiling assay for firefly luciferase inhibitor/activator using purifed enzyme and Km concentrations of substrates (counterscreen for miR-21 project); Luciferin 4-monooxygenase (Photinus pyralis), P08659; purified FLuc, Km substrates, luminescence inhibition; Potency, µM (highest dose often 57.5 µM), inactives show top-dose activity change, negative = inhibition, actives largely listed as inhibitors; hit rate 6.9% among 360,000;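 also: plate controls were vehicle for no effect and reference inhibitor for full effect; nearly all actives have a fitted effect of over 55% in size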
Target sequence (P08659 whole entry, looked up): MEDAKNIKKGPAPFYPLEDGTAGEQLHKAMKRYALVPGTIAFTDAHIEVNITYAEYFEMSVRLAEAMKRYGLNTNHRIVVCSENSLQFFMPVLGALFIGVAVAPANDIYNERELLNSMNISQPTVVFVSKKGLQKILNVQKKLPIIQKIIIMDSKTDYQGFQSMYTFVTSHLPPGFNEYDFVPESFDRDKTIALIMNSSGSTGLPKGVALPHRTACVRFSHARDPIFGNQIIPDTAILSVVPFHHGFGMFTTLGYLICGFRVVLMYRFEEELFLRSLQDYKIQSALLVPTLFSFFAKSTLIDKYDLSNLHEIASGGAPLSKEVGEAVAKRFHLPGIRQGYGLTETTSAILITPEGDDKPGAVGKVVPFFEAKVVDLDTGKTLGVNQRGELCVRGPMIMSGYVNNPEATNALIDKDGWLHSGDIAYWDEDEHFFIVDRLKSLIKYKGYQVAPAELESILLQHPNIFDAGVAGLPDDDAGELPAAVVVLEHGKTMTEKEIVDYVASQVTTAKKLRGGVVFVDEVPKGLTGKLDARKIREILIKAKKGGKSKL
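Purified P. pyralis luciferase, 10 nM final, with Km-level 10 uM D-luciferin and 10 uM ATP in 50 mM Tris acetate pH 7.5, 10 mM Mg acetate, 0.01% Tween-20, 0.05% BSA; 6-point qHTS titration about 60 µM downward; luminescence read.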
ELG1 genotoxic = qHTS screen for small molecules that induce genotoxicity in human embryonic kidney (HEK293T) cells expressing luciferase-tagged ELG1; HEK293T ELG1-luciferase reporter, luminescence, 16 h; Potency, µM (highest dose often 46 µM), for the others: at the highest dose activity change, positive = activation, actives largely listed as activators; hit rate 1.3% among 330,000; AID 504466, 2011; also: % of control where 0% means no effect; nearly all actives have a fitted effect of over 60% in size
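Luminescence read-out: rising ELG1-luciferase signal, reflecting elevated ELG1 protein under genetic stress, flags genotoxic compounds. Cells were treated for 16 hr at 37 °C before ONE-Glo detection.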
SMN2 splice enh = qHTS Assay for Enhancers of SMN2 Splice Variant Expression; HEK293 SMN2-luciferase splicing reporter, luminescence, 30-36 h; Potency, µM (titrated, usually from 46.1 µM), inactives show at the highest dose activity change, positive = activation, most hits filed as activators; hit rate 2.8% among 210,000; AID 1458, 2008; also: % of control where 0% means no effect; nearly all actives have a fitted effect of over 55% in size
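HEK293 cells carry an SMN2 minigene-luciferase reporter in which exon 7 inclusion puts luciferase in frame. Cells were seeded at 2000 cells/well, attached for 10-12 hours, then exposed to compounds for 30-36 hours at 37C before ONE-Glo luminescence.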
Starred values were filed as active, the others as inactive; u = inconclusive; x = no result shown; [ ] = remark or other dose. Calls follow the shape of the dose curve; as a rule, active = well fitted curve in the direction sought with a large enough effect; inconclusive = small, poorly fitted or top-dose-only effect, or another doubt; inactive = no such curve, though single readings can be large; an effect the other way counts as inactive or inconclusive. Potency is read from the fitted curve at half-maximal effect.

SMILES | Rab9 prom act | NPC1 prom act | FLuc modulator | ELG1 genotoxic | SMN2 splice enh
CS(=O)(=O)NCCNc1ccc(C(F)(F)F)cc1[N+](=O)[O-] | -7% | -2% | 1% | 0% | 2%
CC(C)(C)c1ccc(OC(=O)c2ccc3nsnc3c2)cc1 | -7% | 1% | 7.6µM* | 3% | -37%
COc1cccc(NC(=O)Nc2ccc(CC(=O)O)cc2)c1 | 2% | -7% | 19µM* | 1% | -8%
CCCN(CCC)C(=O)Cn1c(=O)n(-c2ccc(C)c(C)c2)c(=O)c2c3c(sc21)CCCCC3 | x | x | 4% | x | 1%
O=S(=O)(Nc1cccc(S(=O)(=O)N2CCCC2)c1)c1ccc(Cl)s1 | -4% | 1% | x | -1% | x
Nc1ccc(-c2nc3ccccc3[nH]2)cc1 | 0.45µM* | 1.6µM* | 9.5µM* | 2.9µM* | 4.5µM*
COC(=O)c1ccccc1NC(=O)COc1ccc2c(c1)OCO2 | u | 16% | -12% | 4% | x
COc1ccc(-c2nn(-c3ccccc3)cc2/C=C(\C#N)S(=O)(=O)c2ccccc2)cc1OC | 1% | 3% | -2% | 2% | 2%
CCN(CC)S(=O)(=O)c1cccc(NC(=O)COC(=O)CNC(=O)c2cccc(F)c2)c1 | -6% | -1% | -4% | 1% | x
COc1ccc2oc(C(=O)OCC(=O)N3CCCCC3C)c(C)c2c1 (configuration not stated) | x | x | x | 10% | x
CCOc1ccc(OCc2cccc(C(=O)N/N=C/c3cccnc3)c2)cc1 | 0.1µM* | 0.1µM* | 1.5µM* | 0.23µM* | 0.13µM*
Clc1ccc(OCc2nnc(-c3ccccc3Br)o2)c(Cl)c1 | 4µM* | 3.2µM* | 6µM* | u | u
CC1CCN(C(=O)CCCOc2cc(=O)n(C)c3ccccc23)CC1 | -5% | -3% | -2% | 18µM* | u
COc1ccc(NC(=O)Cn2c(=O)n(Cc3ccco3)c(=O)c3sc4ccccc4c32)cc1OC | x | x | -1% | x | -1%
COc1cccc(-c2cc(C(=O)NCc3cccs3)no2)c1 | 3.2µM* | 3.2µM* | 4.8µM* | 23µM* | x
COc1ccc(C(=O)Nc2ccccc2C(=O)Nc2cc(C)ccn2)cc1 | 3.5µM* | 1.8µM* | 1.3µM* | 17% | x
Cc1ccc(C(=O)N/N=C\c2cccs2)cn1 | 18% | 21% | 24µM* | -4% | 3%
COc1ccc2c(c1)CC(C(=O)NCCCN1CCN(c3cccc(Cl)c3)CC1)CO2 (configuration not stated) | x | x | -5% | x | x
CSc1ncc(Cl)c(C(=O)N(C)c2ccccc2)n1 | x | x | -2% | x | -39%
O=C(Oc1ccccc1)N1CCC[C@@]2(CCN(c3ncccn3)C2)C1 | x | x | x | x | -12%
Fc1ccc(NC(=S)N2N=CCC2c2ccccc2)cc1 (configuration not stated) | 18% | 22% | u | 23µM* | 10%
Cc1cccc(NC(=O)c2ccc3c(c2)CCN3S(C)(=O)=O)c1 | u | u | 15µM* | u | x
CSc1ccc(/C=C/c2nc3ccccc3n2S(=O)(=O)c2cccc(Cl)c2)cc1 | x | x | 0.076µM* | x | u
COC(=O)c1ccc(NC(=O)Nc2ccc(F)cc2F)cc1 | 3.5µM* | u | 7.6µM* | u | 20µM*
COc1cc(CNc2ccc3c(c2)ncn3C(C)C)cc(OC)c1OC | x | x | 3% | x | -10%
SMILES | Rab9 prom act | NPC1 prom act | FLuc modulator | ELG1 genotoxic | SMN2 splice enh
CCN(c1ccccc1)S(=O)(=O)c1nnc(NC(=O)C2CCCCC2)s1 | x | x | 2.7µM* | x | x
CC(C)(C)C1CCc2c(sc3nc(SCC(=O)O)nc(N)c23)C1 (configuration not stated) | 11% | 18% | 2.4µM* | u | x
CC(C)n1nnnc1SCC(=O)c1ccc2c(c1)OCCO2 | 3.5µM* | 3.5µM* | 4.8µM* | 11% | -9%
Oc1c(Br)cc(C=Nc2ccc3nc(-c4ccccc4)[nH]c3c2)c(O)c1Br | 2.8µM* | u | 11µM* | 1% | x
CCC(CC)C(=O)OCc1cc(=O)n2nc(C3CC3)sc2n1 | x | x | -4% | x | x
O=c1oc2c(O)cccc2cc1-c1nc2ccccc2[nH]1 | 0.79µM* | 0.56µM* | 0.67µM* | u | x
COc1cccc(S(=O)(=O)NCC(=O)Nc2ccc(C(C)(C)C)cc2)c1 | -3% | 0% | u | -5% | -17%
CNC(=O)c1csc(-c2ccc(Cl)cc2)n1 | u | 11% | u | u | 24%
C=C(C)C1CC[C@]2(CO)CC[C@@]3(C)[C@H](CCC4[C@@]5(C)CCC(O)C(C)(C)C5CC[C@@]43C)C12 (some centres not stated) | x | x | x | x | 8%
O=C(COC(=O)c1ccccc1Cl)NCCC1=CCCCC1 | 16% | 3% | 17µM* | 15% | 7%
O=C(NCCc1ccccc1)c1cc2ccccc2oc1=O | 8% | u | u | 0% | x
Cc1cc(SCC(=O)c2ccccc2)n2ncc(-c3ccccc3)c2n1 | 3.5µM* | 5µM* | 9.5µM* | 9% | x
Oc1csc(Cc2nc(-c3ccc4ccccc4c3)cs2)n1 | 2.8µM* | u | u | u | u
O=C(Nc1ccc2c(c1)OCCO2)c1ccco1 | 2.2µM* | 2µM* | 8.5µM* | 3.7µM* | 10µM*
C=CC(=O)OCCCCCCOC(=O)C=C | x | x | x | x | -9%
CN(C)/C=N/c1ncc(C(=O)c2ccc(-c3ccccc3)cc2)s1 | -4% | -1% | 21µM* | -5% | -24%
O=C(Nc1ccccc1C(F)(F)F)Nc1c[nH]c(=O)[nH]c1=O | x | x | 1% | x | x
O=C(N/N=C1\C/C(=N\NC(=O)c2ccncc2)c2ccccc21)c1ccncc1 | -25% | 3% | 4.8µM* | -3% | x
O=C(Oc1ccc(/C=N/O)cc1)c1ccccc1Cl | -1% | -2% | 9.5µM* | 13% | 7%
O=C(Nc1ccc2c(c1)OCCO2)c1cc2sccc2n1Cc1ccccc1 | u | 24% | 21µM* | -1% | 10%
CC(C)(C)c1csc(NC(=O)c2ccccc2O)n1 | u | u | 0.54µM* | -3% | x
Nc1nnc(-c2ccc(Cl)c(Cl)c2)s1 | 14% | 2% | u | 1% | 3%
Cn1cccc1/C=N/NC(=O)c1sc2ccccc2c1Cl | u | u | 2.7µM* | 14% | 0%
Cc1nc(NCc2ccccc2)c2nc(-c3ccccc3)n(CCN3CCOCC3)c2n1 | x | x | x | x | -5%
COCCNc1nc(C)cc(-c2cc(-c3ccc(Cl)cc3)on2)n1 | 0% | 10% | 15µM* | 0% | x
CCOC(=O)Cn1c(S(=O)(=O)Cc2cccc(F)c2)nc(-c2ccccc2)c1-c1ccccc1 | 0% | -5% | 4% | -8% | 46%
CCc1ccccc1NC(=O)[C@H](Cc1ccccc1)N1Cc2ccccc2C1=O | x | x | -3% | x | -6%
COc1cccc(/C=C/C(=O)c2ccc(NC3=NCCCS3)cc2)c1 | 1% | -3% | 11µM* | u | -26%
Cc1ccc(C(=O)Nc2nc(-c3cccnc3)cs2)o1 | 21% | 19% | 21µM* | 1% | 16%
